Source: PubChem BioAssay AID701 (PCMD, 2007)
Screen size: about 33,000 compounds; about 70 (0.2%) were called active. No stated cut-off is given here; in the data, active means inhibition above about 30%; inactive means the rest. The list is a sample of the results.

Molecular target: Coagulation factor XII (Homo sapiens) (UniProt P00748)
Assay: human FXIIa protease inhibitors, primary screen, biochemical, single well (AID 701);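 further: 0% = enzyme with vehicle only and 100% = no enzyme blank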
Conditions: purified human FXIIa, AMC substrate fluorescence, 2 h; at 10 µM; stronger effect = higher value

Sequence of Coagulation factor XII (Homo sapiens) (P00748 20-372 limits assumed): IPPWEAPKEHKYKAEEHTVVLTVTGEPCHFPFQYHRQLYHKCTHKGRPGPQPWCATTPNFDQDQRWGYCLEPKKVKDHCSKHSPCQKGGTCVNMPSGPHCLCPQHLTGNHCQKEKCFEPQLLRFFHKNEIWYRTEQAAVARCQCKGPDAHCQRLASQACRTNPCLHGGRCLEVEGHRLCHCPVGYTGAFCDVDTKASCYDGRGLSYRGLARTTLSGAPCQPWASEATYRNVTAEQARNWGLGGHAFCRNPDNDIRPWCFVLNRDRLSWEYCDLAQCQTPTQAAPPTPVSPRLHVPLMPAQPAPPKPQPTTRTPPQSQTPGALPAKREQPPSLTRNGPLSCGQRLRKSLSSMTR
Sequence of Coagulation factor XII (Homo sapiens) (P00748 373-615 limits assumed): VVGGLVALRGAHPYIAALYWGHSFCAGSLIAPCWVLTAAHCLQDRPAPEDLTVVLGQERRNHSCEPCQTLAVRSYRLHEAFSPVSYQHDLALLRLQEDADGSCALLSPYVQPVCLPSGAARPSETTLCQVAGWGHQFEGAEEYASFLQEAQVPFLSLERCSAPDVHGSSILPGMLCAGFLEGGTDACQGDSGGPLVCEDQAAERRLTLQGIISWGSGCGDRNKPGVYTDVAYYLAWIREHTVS

inhibition, inactive:
O=C(O)CCN=C1CCc2ccccc2N1 6.9%
O=C(NCc1ccccc1Cl)c1csc2c1CCCCC2 5.87%
CC1(C)N=C(c2ccccn2)C(C)(C)N1O -0.08%
O=C(NCc1ccco1)C1(c2ccc(Cl)cc2)CCCC1 1.49%
CNC(=O)c1nnc(Cc2ccc(Cl)cc2)o1 2.02%
O=C(c1ccc2c(c1)OCO2)N1CCOCC1 0.77%
CCN1C(=O)/C(=C\N2CCOCC2)SC1=S 7.15%
CC1(C)COC(c2cccn2Cc2ccccc2Cl)=N1 6.11%
O=C(CN1CCSCC1)N/N=C/c1ccc(F)cc1F 13.2%
COc1ccc(Cl)cc1C(=O)NCc1cn(C)nc1C 7.49%
COc1ccc(CNc2ccc3c(c2)CCC3)cc1OC 4.51%
O=C1/C(=C\Nc2ccccc2)CCN1c1ncccn1 11.1%
N#Cc1cccc(NC(=O)CCC2CCCC2)c1 5.6%
O=C(NC1CCCC1)C(c1ccccn1)N(C(=O)c1csnn1)C1CCCC1 (configuration not stated) -12%
Cc1cc(C(F)F)n2nc(C(=O)Nc3ccc(S(=O)(=O)NC45CC6CC(CC(C6)C4)C5)cc3)nc2n1 3.77%
CCOc1ccc(C(O)Cn2c(=N)n(CCN3CCCCC3)c3ccccc32)cc1 (configuration not stated) -17.3%
Cc1cc(C(F)(F)F)n2ncc(-c3ccccc3)c2n1 4.27%
CCC1(CC)Cc2ccccc2-c2nc3ccccc3c(=O)n21 -9.34%
Cc1ccc(NS(=O)(=O)c2c(C)[nH]c(=O)[nH]c2=O)cc1C 5.29%
CC(C)NC(=O)CSc1nnc(COc2ccccc2Cl)o1 6.2%
CCOC(=O)N1CCC(N(CCOC)C(=O)Nc2ccc(C)c(C)c2)CC1 11%
N#C/C(=C\c1ccccc1)c1n[nH]c(Cn2cncn2)n1 3.67%
CCOC(=O)c1cnc(SCc2nc(N)nc(Nc3ccc(OC)cc3)n2)nc1N 2.04%
O=C(N/N=C/C=C/c1ccccc1)C1CC1(c1ccccc1)c1ccccc1 (configuration not stated) 7.46%
CCOc1ccc(NC(=O)N(CC(C)C)CC(C)C)cc1 3.85%
CCC(C)NC(=O)C1CCCN(C(=O)NC2CCCCC2)C1 (configuration not stated) 5.82%
O=C(CC12CC3CC(CC(C3)C1)C2)Nc1ccc2c(c1)COC2=O 3.57%
COc1ccc(C)cc1N(C)C(=O)c1coc(=O)c2ccccc12 1.74%
C=CCNC(=O)C1CC=CCC1C(=O)O (configuration not stated) 5.98%
CC1CC(C)CN(CC(=O)N2c3ccccc3CCc3ccccc32)C1 (configuration not stated) -2.18%
COC(CNC(=O)Cn1ncc2ccsc2c1=O)OC 8.94%
Cc1cccc(C)c1NC(=O)CSc1nnc(-c2ccccc2)n1Cc1ccc2c(c1)OCO2 7.65%
CC1(C)CC(CC(=O)O)C(=O)O1 (configuration not stated) -10.1%
COc1ccccc1-c1nc(C#N)c(N2CCC(C(N)=O)CC2)o1 -1.38%
COc1ccc(Br)cc1CN1CCN(C(=O)c2cccc(OC)c2OC)CC1 6.66%
O=C(CCN1c2ccccc2Sc2ccccc21)Nc1ccccc1 4.62%
COc1ccc(NC(=O)C(CC(C)C)NS(=O)(=O)c2ccc3c(c2)CCN3C(C)=O)cc1OC (configuration not stated) 5.4%
CCOC(=O)c1ccc2c(c1)nc(C)n2CC 2.03%
CCCNC(=O)c1ccc(Cl)c(Cl)c1 3.09%
CCCCc1nnc(NC(=O)CS(=O)(=O)Cc2ccccc2)s1 2.19%
N#C/C(=C(\O)CCl)c1nnc2n1CCCCC2 1.09%
Cc1ccc(-n2nc3c(c2NC(=O)CCC2CCCCC2)CS(=O)C3)cc1 (configuration not stated) 2.44%
